Source: PubChem BioAssay (NCATS)
“And” between values parts separate entries of the source, which are not always exact repeats. Equal values may be shown once. Results filed as inconclusive are left out. The source made the active and inactive calls. Calls follow the shape of the dose curve; as a rule, active = well fitted curve in the direction sought with a large enough effect; inconclusive = small, poorly fitted or top-dose-only effect, or another doubt; inactive = no such curve, though single readings can be large or run the other way.

test: qHTS Assay for Identifying Gametocytocidal Compounds (AID 743244);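 as to max response: actives lower the fluorescent signal which means gametocytes are killed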; conditions: P. falciparum 3D7 stage III-V gametocytes, alamarBlue, 72 h; max response: stronger effect = lower value
Summary of the method: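 Viability read-out was resazurin reduction (alamarBlue, 24 h) measured at Ex 525/Em 598 nm. Beforehand, late-stage (III-V) 3D7 P. falciparum gametocytes at 20,000 cells/well were incubated with compound 72 h at 37C under 5% CO2.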
% is scaled to controls: 0 for no effect and ±100 for the full control effect; potency is read from the fitted curve at half-maximal effect.

For COc1ncnc(NS(=O)(=O)c2ccc(N)cc2)c1OC, which max response is on record?
The max response was -8.03% (inactive).

For CNS(=O)(=O)Cc1ccc2[nH]cc(CCN(C)C)c2c1, which max response is on record?
The max response was 0.507% (inactive).

For CNC1CCCN(c2c(F)cc3c(=O)c(C(=O)O)cn(C4CC4)c3c2OC)C1 (stereo not given), which max response is on record?
Its max response is -8.7% (inactive).

For Cc1cccc(Nc2ccncc2S(=O)(=O)NC(=O)NC(C)C)c1, which max response is on record?
Its max response is -10.6% (inactive).

With CC[C@H](NC(C)C)[C@H](O)c1ccc(O)c2[nH]c(=O)ccc12 as the molecule, how does the max response read?
The max response was 0.956% (inactive).

With COC(c1ccccc1)(c1ccccc1)[C@H](Oc1nc(C)cc(C)n1)C(=O)O as the molecule, how does the max response read?
Its max response is 8.54% (inactive).

With COc1cccc(N(C)C(=S)Oc2ccc3c(c2)CCCC3)n1 as the molecule, how does the max response read?
The max response was -0.766% (inactive).

Which max response does the source give for CCn1cc(C(=O)O)c(=O)c2cc(F)c(N3CCN(C)CC3)cc21 here?
Its max response is 4.94% (inactive).

For O=P(O)(O)C(O)(Cc1cccnc1)P(=O)(O)O, which max response is on record?
Its max response is 8.36% (inactive).

For CN1CCCC(n2nc(Cc3ccc(Cl)cc3)c3ccccc3c2=O)CC1 (stereo not given), which max response is on record?
Its max response is 32.9% (inactive).

Which max response does the source give for C[C@@H](CN1CC(=O)NC(=O)C1)N1CC(=O)NC(=O)C1 here?
The max response was 9.49% (inactive).

For CCn1cc(C(=O)O)c(=O)c2cc(F)c(N3CCNCC3)cc21, which max response is on record?
The max response was 1.43% (inactive) and -0.58% (inactive).

For CC(C)(C#N)c1cc(Cn2cncn2)cc(C(C)(C)C#N)c1, which max response is on record?
Its max response is 7.01% (inactive).

Which max response does the source give for CS(=O)(=O)c1ccc([C@@H](O)[C@@H](CO)NC(=O)C(Cl)Cl)cc1 here?
Its max response is 8.86% (inactive).

For CCCCCCNC(=O)n1cc(F)c(=O)[nH]c1=O, which max response is on record?
The max response was -3.88% (inactive).

Which max response does the source give for CCOC(=O)c1ccc(C#Cc2ccc3c(c2)C(C)(C)CCS3)nc1 here?
Its max response is 32% (inactive).

Which max response does the source give for CNS(=O)(=O)CCc1ccc2[nH]cc(C3CCN(C)CC3)c2c1 here?
Its max response is 4.41% (inactive).

For Cc1onc(-c2ccccc2Cl)c1C(=O)N[C@@H]1C(=O)N2[C@@H]1SC(C)(C)[C@@H]2C(=O)O, which max response is on record?
The max response was -11.3% (inactive).

Which max response does the source give for O=c1cc(O)c(Cl)c[nH]1 here?
Its max response is 10.3% (inactive).

With NS(=O)(=O)c1cc2c(cc1Cl)NC(C(Cl)Cl)NS2(=O)=O (stereo not given) as the molecule, how does the max response read?
Its max response is 6.12% (inactive).

Which max response does the source give for CCC(=O)O[C@]1(C(=O)SCF)[C@H](C)C[C@H]2[C@@H]3C[C@H](F)C4=CC(=O)C=C[C@]4(C)[C@@]3(F)[C@@H](O)C[C@@]21C here?
Its max response is -5% (inactive).

For NC(=O)N1c2ccccc2CC(=O)c2ccccc21, which max response is on record?
The max response was 34.3% (inactive).

Which max response does the source give for COc1cc(NS(=O)(=O)c2ccc(N)cc2)nc(OC)n1 here?
Its max response is 22.6% (inactive).

Which max response does the source give for COc1ccc(C(=O)CC(=O)c2ccc(C(C)(C)C)cc2)cc1 here?
The max response was 7.37% (inactive).

With O[C@@H](CNC[C@H](O)[C@H]1CCc2cc(F)ccc2O1)[C@@H]1CCc2cc(F)ccc2O1 as the molecule, how does the Potency read?
Its Potency is 11.2 µM (active).

With CNNCc1ccc(C(=O)NC(C)C)cc1 as the molecule, how does the max response read?
Its max response is -5.75% (inactive).

Which max response does the source give for Nc1[nH]c(=O)ncc1F here?
The max response was -2.11% (inactive).

For Nc1nc(=S)c2[nH]cnc2[nH]1, which max response is on record?
Its max response is 3.77% (inactive) and 7.36% (inactive).

For Nc1ccc(S(=O)(=O)Nc2ccccn2)cc1, which max response is on record?
Its max response is 3.9% (inactive).

Which max response does the source give for C[C@@H]1C[C@H]2[C@@H]3CCC4=CC(=O)C=C[C@]4(C)[C@@]3(Cl)[C@@H](O)C[C@]2(C)[C@@]1(OC(=O)c1ccco1)C(=O)CCl here?
The max response was 3.64% (inactive).

With CCCCOc1ccc(CC(=O)NO)cc1 as the molecule, how does the max response read?
The max response was 1.51% (inactive).

For COc1ccc2c(c1)c(CC(=O)OCC(=O)O)c(C)n2C(=O)c1ccc(Cl)cc1, which max response is on record?
The max response was -13.1% (inactive).

For CCCN[C@H]1CCc2nc(N)sc2C1, which max response is on record?
The max response was -5.22% (inactive).

Which max response does the source give for Cc1oc(=O)oc1CN1CCN(c2cc3c(cc2F)c(=O)c(C(=O)O)c2n3C(C)S2)CC1 (stereo not given) here?
Its max response is 2.62% (inactive).

With C[C@@H]1CN(c2c(F)c(N)c3c(=O)c(C(=O)O)cn(C4CC4)c3c2F)C[C@H](C)N1 as the molecule, how does the max response read?
Its max response is 13.9% (inactive).
